Assay results: the supplement of paper PMC6555819

Legend:
Experiment in all cases: PBM binding z-score (relative to random genomic background probes); higher = stronger binding; sequences stand for … in GC…GCGATTGACAGCGTAGAATGAAGG
[1] = system: PPARg:RXRa DBDmut IVT, anti-RXR (DBD mutation: RXRa K156A/R161A, NR concentration 270 nM, RXRa partner concentration 90 nM)
Outline: (§1)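 Antibodies against each partner of ligand-free nuclear receptor dimers (one per run) detected binding on custom Agilent 4×180K protein-binding microarrays after 1 h incubation. The double-stranded probes had 34-nt variable regions carrying direct-repeat seeds, single-nucleotide variants, half-site ablations and random human genomic background sequences. Binding z-scores, from regression-normalized fluorescence, use the random background probes as reference.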

[2] = system: PPARg:RXRa IVT, anti-PPARg (NR concentration 270 nM, RXRa partner concentration 90 nM)
Outline: as §1

[3] = system: PPARg DBDmut:RXRa IVT, anti-PPARg (DBD mutation: PPARg1 K132A/R137A, NR concentration 270 nM, RXRa partner concentration 90 nM)
Outline: as §1

[4] = system: PPARg DBDmut IVT, anti-PPARg (DBD mutation: PPARg1 K132A/R137A, NR concentration 270 nM)
Outline: as §1

[5] = system: PPARg homodimer (NR concentration 180 nM)
Outline: as §1

[6] = system: PXR:RXRa (NR concentration 270 nM, RXRa partner concentration 90 nM)
Outline: as §1

[7] = system: PXR homodimer (NR concentration 270 nM)
Outline: as §1

[8] = system: RARa:RXR (NR concentration 270 nM, RXRa partner concentration 90 nM)
Outline: as §1

[9] = system: RARa homodimer (NR concentration 270 nM)
Outline: as §1

[10] = system: RARb:RXRa (NR concentration 270 nM, RXRa partner concentration 90 nM)
Outline: as §1

Sequence	PBM binding z-score [1]	PBM binding z-score [2]	PBM binding z-score [3]	PBM binding z-score [4]	PBM binding z-score [5]	PBM binding z-score [6]	PBM binding z-score [7]	PBM binding z-score [8]	PBM binding z-score [9]	PBM binding z-score [10]
CGAACTAGGTCAGAACAGGATAGTGAAGGATGAT	7.17	7.33	2.09	2.21	1.07	0.283	0.0335	1.12	0.743	2.97
AGAATGAGGTGAAGATCAGGGAAACAGAATACAT	4.13	4.03	1.46	0.73	0.633	0.242	0.183	0.786	0.494	1.32
ATCTCTAGGCAAAGATAGTTCAGTGAATGCAAAT	0.0233	0.0871	0.389	0.566	-0.0165	-0.0478	0.35	-0.456	0.524	0.211
ACTTACGGGTCAACGCGGTTATAGCACGCGTATA	3.64	4.12	1.26	1.32	1.91	3.92	0.241	4.45	0.802	4.04
CTAACTAGGTCAAGAGGTCAAAGTCCGCTTCCCG	8.74	8.7	3.27	2.76	5.39	6.07	2.21	7.15	1.67	5.5
CGTCCAAGGTCATAGGAGGTCTGTGAAGACAGAT	2.76	3.51	0.436	0.0298	2.07	4.86	1.09	4.27	0.26	5.05
CCTAGTTGGTCCAGGTCACACACGCTATAGGTAC	1.21	2.28	0.272	0.266	2.22	2.34	1.6	2.66	1.7	2.59
ATCTCCAGGTAACAAGTTCAGTGAAAGAGAGGAC	0.841	1.17	1.63	1.37	1.7	1.73	2.04	1.05	1.49	1.76
GCTGCTAGGTCAGGTTCGTCAGCTAACGGGTACG	3.23	2.23	-0.735	-0.897	0.459	0.538	-0.243	0.887	-0.894	3.17
AATACAGGGTCATCGTGGGCCAGAGTACGCACAG	2.57	4.37	0.764	1.07	2.16	4.59	0.368	4.92	0.514	4.36
GCTGCTAGGTCAACTGATGGTCAGCTCAAGCTCG	4.88	3.98	-0.00259	-0.768	2.12	1.66	-0.637	2.9	-0.413	4.23
CCTACTGGGCCATGAGGTCATTGATATCAACGTT	4.24	5.54	0.512	-0.0861	2.41	4.71	3.85	4.49	0.257	2.91
ACTTTTAGTTGACTTAGGGCAACCGATACGACGC	0.679	0.936	1.38	1.82	0.639	0.436	0.106	0.954	0.984	1.23
ATATGTAGGTTACATCCGGGTTATTCAGGCTATG	7.44	7.16	4.04	2.37	3.3	1.2	0.531	1.57	0.67	1.35
AGAGCGAGGGCAATGAGTTGATAGCACGGGTGGC	0.771	0.253	0.00949	-1.18	-0.656	1.38	4.01	0.0108	-1	2.13
TCGAGTAGGTAACCAATGGGGCATTCAGCTTTCT	2.5	1.74	-0.421	-0.752	-0.5	-0.372	-0.877	-0.292	-0.817	0.0352
CCGAGTAGGTTATGGGCCATTCAGGCAACGGTGA	3.19	2.58	-0.937	-0.608	1.06	-0.326	-0.187	-0.0932	-0.148	0.816
GGAACGAGGGCAAGTTGGTAGCAGAGTTTGATGG	3.6	2.34	-0.479	-0.423	0.722	0.696	0.853	0.662	-0.182	2.79
CGACCAAGGTCAGAGAGGTCAGTGAATGCCGAGT	2.95	3.5	0.125	-0.614	5.33	6.21	12.7	5.78	2.47	5.18
CCAACTGGGGCAAAGGTTACCATACTCAGTACGA	6.6	6.7	0.471	-0.285	1.54	2.39	0.017	4.34	0.873	2.65
TCATATAGGTAATACAGGTGAATGTCGGCATCTA	4.3	3.5	1.54	1.28	1.27	0.727	0.579	1.2	1.94	0.634
AGAATGAGGCTAAGATCAGGGAAACAGAATACAT	0.345	0.552	0.582	0.0133	0.00249	-0.259	0.0356	-0.0952	0.229	0.158
AGAATGAGGTTATACGTAGATCAGGGCAGAAAGT	4.01	2.15	0.485	0.402	0.774	1.45	1.34	1.82	0.705	1.51
